Measured values reported in the OligoGym collection.
Also: reference of the scale not given here.

What follows are sequences tested against RWDD2B (assay: pooled miR-30 sensor sort-seq; sequence = guide strand). Details: shRNA.
Work on TTCCACACAAACAACACCAGGT yielded a sensor-assay potency score (higher = more potent) of 0.95. TTGGACATGTGTAAGTTTCTTG gave a sensor-assay potency score (higher = more potent) of 0.645. TTCAGTATACAAACATCTCCAT was tested, and the sensor-assay potency score (higher = more potent) was 0.0635. TTTCAGTTCTGCTACAGCCAGC gave a sensor-assay potency score (higher = more potent) of -0.902. In the case of TTGATAGTAAAGTAGACTTTTG, the sensor-assay potency score (higher = more potent) is reported as -1.18. In the case of TCAACTGACTGGACTGTGCTTC, the sensor-assay potency score (higher = more potent) is reported as 0.407. Work on TAACACTGAACACTTTTTCTTC yielded a sensor-assay potency score (higher = more potent) of -0.298. TTTTTCGTCAGATACATCCAGG was tested, and the sensor-assay potency score (higher = more potent) was -0.29. With TCAGTATACAAACATCTCCATG the sensor-assay potency score (higher = more potent) was -1.45. In the case of TCTTCTTTTCAATACAATCTTT, the sensor-assay potency score (higher = more potent) is reported as -0.675. TAGAATATTCTTTCTTTTGCAT showed a sensor-assay potency score (higher = more potent) of 0.0563. Sequence TCCATTAACACTGAACACTTTT has a sensor-assay potency score (higher = more potent) of -0.901.

These sequences were tested against RXFP4 in the same assay as above. Details: shRNA.
TAGCGAGCAACGCTCAGCGCTG gave a sensor-assay potency score (higher = more potent) of -1.3. TACAGCACAGGGTTGAGGCAGC was tested, and the sensor-assay potency score (higher = more potent) was -0.483. For TAGGAATTTGACAGGCATCGGA, the sensor-assay potency score (higher = more potent) was 0.2. TTGCTTGCGACCCACCGCCTGC showed a sensor-assay potency score (higher = more potent) of -0.81. AACTTCACCAGGACACCCCAGA gave a sensor-assay potency score (higher = more potent) of -1.12. AGGAATTTGACAGGCATCGGAG gave a sensor-assay potency score (higher = more potent) of -1.05. TAGAAGGGCGGCTCTCCCGGGG gave a sensor-assay potency score (higher = more potent) of -0.734. For TAGACGTTGAGGACAGTGGCCG, the sensor-assay potency score (higher = more potent) was 0.159. TCTTGCAGAGGGCACCTCCGAA gave a sensor-assay potency score (higher = more potent) of -1.29. In the case of TAGCTGGTGGTGATGACGCCCA, the sensor-assay potency score (higher = more potent) is reported as -0.885. TCAGGAGACAGTACAGCACAGG gave a sensor-assay potency score (higher = more potent) of -0.981. TTGAAGACGAAGGTGTCTGAAG showed a sensor-assay potency score (higher = more potent) of -0.402.

The sequences below were run against RYK in the same assay as above. Details: shRNA.
Sequence TTTTCATCTATTAAAATCCCAT has a sensor-assay potency score (higher = more potent) of -0.695. In the case of TATTGCTATATCCTTCACCTTG, the sensor-assay potency score (higher = more potent) is reported as -0.912. For TTACTGCACAACAAACCCCTAC, the sensor-assay potency score (higher = more potent) was -0.546. Work on TTGTAGCACATTTTCCTTCGTT yielded a sensor-assay potency score (higher = more potent) of 0.000719. TAACTGTTTTGACAAATGCTTG showed a sensor-assay potency score (higher = more potent) of -1.47. In the case of TTTAGAGTTATCCTCTCTCTGG, the sensor-assay potency score (higher = more potent) is reported as -0.8. With TATTCGGTAACCATCTTTCAGG the sensor-assay potency score (higher = more potent) was -0.693. In the case of TTGAAGACAAACCATTTCCCAG, the sensor-assay potency score (higher = more potent) is reported as -0.946. TTGTATTATCTCCTTTTCCAGA showed a sensor-assay potency score (higher = more potent) of -1.16. In the case of TTTTTGTAGCACATTTTCCTTC, the sensor-assay potency score (higher = more potent) is reported as -0.15. For TTGTCTGTGATCTTAACTTGAA, the sensor-assay potency score (higher = more potent) was -0.554. TTTCATACTATGAAGGTGCAAA gave a sensor-assay potency score (higher = more potent) of -0.131.
